ClpP mod: qHTS Assay for Activators of ClpP | purified B. subtilis ClpP, FRET peptide cleavage, 20 min | ATP-dependent Clp protease proteolytic subunit (Bacillus subtilis (strain 168)), P80244 | Potency, µM (top dose mostly 57.5 µM), without a hit: at the highest dose activity change, negative = active | 340,000 compounds, 1.9% hits | AID 651965, 2013; active = well fitted falling curve with a large enough effect; inconclusive = small, poorly fitted or top-dose-only effect; inactive = no such curve, though single readings can be large or run the other way; also: the source files actives as falling curves though it sought activators and does not explain the sign; nearly all actives have a fitted effect of over 65% in size
Target sequence (P80244 whole entry, looked up): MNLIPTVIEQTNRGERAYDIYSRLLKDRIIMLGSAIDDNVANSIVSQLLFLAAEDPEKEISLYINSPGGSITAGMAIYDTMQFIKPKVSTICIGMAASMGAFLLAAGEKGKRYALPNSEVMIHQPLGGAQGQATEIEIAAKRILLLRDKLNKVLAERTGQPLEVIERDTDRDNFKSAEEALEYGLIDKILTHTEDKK
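ClpP 10 microg/mL final, pH 8 Tris/KCl buffer with BSA, glycerol, Tween-20; compound pinned in; FRET-FV substrate; RT 20 min; Ex320/Em430; ΔFRET vs ADEP 5.8 microM, DMSO, no enzyme.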
RORgamma inh: qHTS for inhibitors of ROR gamma transcriptional activity. Nuclear receptor ROR-gamma (Mus musculus), P51450. Potency, µM (titrated, usually from 53.6 µM), inactives show at the highest dose activity change, negative = inhibition, usual class: inhibitors. AID 2551, 2010. Drosophila S2 Gal4-RORgamma UAS-luciferase reporter, 20 h. 310,000 compounds, 5.4% hits; also: % is scaled to controls: 0 for no effect and ±100 for the full control effect; nearly all actives have a fitted effect of over 60% in size
Target sequence (P51450 whole entry, looked up, the tested form may be a part): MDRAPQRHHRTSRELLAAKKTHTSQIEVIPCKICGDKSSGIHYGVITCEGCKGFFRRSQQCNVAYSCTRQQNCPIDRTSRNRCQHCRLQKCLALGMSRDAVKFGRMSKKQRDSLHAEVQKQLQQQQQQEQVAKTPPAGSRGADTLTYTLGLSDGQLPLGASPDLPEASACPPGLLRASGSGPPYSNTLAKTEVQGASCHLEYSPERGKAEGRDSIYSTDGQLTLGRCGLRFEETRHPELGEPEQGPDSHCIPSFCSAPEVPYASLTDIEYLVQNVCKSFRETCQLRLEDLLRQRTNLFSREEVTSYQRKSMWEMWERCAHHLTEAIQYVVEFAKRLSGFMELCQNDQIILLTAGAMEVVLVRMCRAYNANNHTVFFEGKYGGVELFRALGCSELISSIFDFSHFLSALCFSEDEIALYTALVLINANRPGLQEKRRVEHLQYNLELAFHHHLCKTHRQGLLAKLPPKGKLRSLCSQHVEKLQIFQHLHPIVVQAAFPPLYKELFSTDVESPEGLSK
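A Gal4/UAS one-hybrid system in insect cells: metallothionein-promoter Gal4–ROR gamma fusion plus Photinus luciferase reporter. Copper sulfate 700 uM final, 20 hr ambient incubation, luminescent detection after 10 min with reagent.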
Sfp inh: qHTS Assay for Inhibitors of Bacillus subtilis Sfp phosphopantetheinyl transferase (PPTase); Biochemical Sfp PPTase activity, qHTS; Potency, µM, inactives show largest response in the series, negative = inhibition, usual class: inhibitors; 310,000 compounds, 3.5% hits;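 also: the enzyme is Sfp with the accession as filed and its product quenches rhodamine fluorescence; 0% = enzyme reaction without inhibitor and -100% = no enzyme wells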
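Fluorescence-quenching assay with 15 nM Sfp, 5 uM rhodamine-CoA and 12.5 uM BHQ-2-labelled ybbR peptide in pH 7.6 Hepes/MgCl2 buffer. Enzyme was pre-incubated with compound for 15 min at room temperature. Rate was taken from the 30-min fluorescence change (525/598 nm).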
VP16 counter: VP16 counterscreen qHTS for inhibitors of ROR gamma transcriptional activity; Drosophila S2 Gal4-VP16 UAS-luciferase, luminescence, 20 h; Potency, µM (titrated, usually from 53.6 µM), inactives show top-dose activity, negative = inhibition, hits mostly inhibitors; 310,000 compounds, 3.5% hits; AID 2546, 2010;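 also: Gal4-VP16 expression switched on by copper sulfate through the metallothionein promoter; % is scaled to controls: 0 for no effect and ±100 for the full control effect; nearly all actives have a fitted effect of over 50% in size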
Epigenetic derep: Quantitative High-Throughput Screen for Regulators of Epigenetic Control. 280,000 compounds, 0.2% hits. murine LDR cells, GFP reporter derepression, 30 h. Potency, µM (highest dose often 53.9 µM), for the others: top-dose GFP activation, hits mostly activators; also: % of control where 0% means no effect; nearly all actives have a fitted effect of over 60% in size
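GFP-positive cell count by laser-scanning cytometry (objects 20–120 um) after 30 h, 37 C compound exposure of murine LDR cells; reporter is CMV-GFP integrated at a silenced locus, inducible by HDAC or DNMT inhibitors.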
PINK1 modulator: A Quantitative High throughput Screen to Identify Chemical Modulators of PINK1 Expression; 410,000 compounds, 0.2% hits; Potency, µM (titrated, usually from 76.6 µM), for inactives: top-dose activation (PINK1 increase), most hits filed as activators; PINK1 immunofluorescence, high-content cytometry, 24 h; active = well fitted activation curve with a large enough effect; inconclusive = small, poorly fitted or top-dose-only effect; cell line not stated here; also: % of control where 0% means no effect; nearly all actives have a fitted effect of over 65% in size
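Cells are seeded, rested 12 hours, then given compound at five concentrations or DMSO for 24 hours. After fixation, blocking and antibody staining, PINK1 amount and mitochondrial localization are scored; CCCP serves as control.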
Starred values were filed as active, the others as inactive; ? = inconclusive; · = no result given; ! = a repeat was not active; [ ] = remark or other dose. Shown are actives, neighbours in structure and some others; about 8.1% of the full set was active somewhere. Unless noted, calls follow the shape of the dose curve; as a rule, active = well fitted curve in the direction sought with a large enough effect; inconclusive = small, poorly fitted or top-dose-only effect, or another doubt; inactive = no such curve, though single readings can be large; an effect the other way counts as inactive or inconclusive. Potency is read from the fitted curve at half-maximal effect.

SMILES | ClpP mod | RORgamma inh | Sfp inh | VP16 counter | Epigenetic derep | PINK1 modulator
O=C(NCC1(N2CCCCC2)CCCCC1)c1ccc(-n2cc(NC(=O)c3cccnc3)cn2)cc1 | · | · | · | · | · | 0%
Cc1ccc(Cl)cc1NC(=O)CN(C)S(=O)(=O)c1ccc2c(c1)n(C)c(=O)c(=O)n2C | -6% | · | · | · | ? | -1%
O=C(NCCCO)c1c(O)c2cccc3c2n(c1=O)CCC3 | ? | -8% | -1% | -17% | · | 0%
CCOCN(C(=O)CSc1nc2ccccc2[nH]1)c1c(C)cccc1CC | 4% | · | · | · | 0% | 6%
CCN(CC)C(=O)C1=C(C)Nc2nc3ccccc3n2C1c1ccc(Br)cc1 (stereo not drawn) | -22% | · | · | · | -2% | 2%
CC1=Nn2c(nnc2C2CCCCC2)SC1 | -4% | 18% | 79µM* | -11% | -2% | 1%
COc1cccc(OC)c1CN1CCC2(CCC(CNC(=O)c3ccccc3)O2)CC1 (stereo not drawn) | · | · | · | · | · | 0%
Fc1ccc(NC(=S)Nc2cccc3ccccc23)cc1F | 3% | 11µM* | -17% | ? | · | 21%
CCC(=O)N1CCc2cc(S(=O)(=O)CCC(=O)N3CCN(c4cc(C)ccc4C)CC3)ccc21 | -1% | · | · | · | 1% | 0%
COc1cccc(N2C(=O)[C@H]3C(C(=O)c4cnccn4)=NN[C@H]3C2=O)c1 | · | -1% | 79µM* | 0% | -2% | 0%
O=C(CSc1nnc(CNC(=O)c2c(F)cccc2Cl)o1)Nc1cccc(F)c1 | -2% | · | · | · | 3% | -1%
CC(C)(S)[C@@H](N)C(=O)O | 2% | 9% | 50µM* | 4% | 1% | 0%
Cc1ccc(C(=O)Nc2ccccc2N2CCOCC2)cc1S(=O)(=O)N1CCOCC1 | -1% | · | · | · | · | -1%
COc1ccc(Cc2nc3ccc(C(=O)NCCc4ccncc4)cc3o2)cc1OC | 0% | -2% | 8% | -9% | · | 1%
O=C(CCN1N=C(c2ccccc2)CCC1=O)NCCc1ccc(Cl)cc1 | -4% | · | · | · | 3% | 0%
Cc1ccc(O)c(N=Cc2sc3ccccc3c2Cl)c1 | -17% | ? | ? | ? | 1% | ?
C[C@@H]1O[C@@H](Oc2c(-c3cc(O)c(O)c(O)c3)oc3cc(O)cc(O)c3c2=O)[C@H](O)[C@H](O)[C@H]1O | 2% | 4% | 32µM*! | 1% | 0% | 0%
FC(F)(F)c1nc2nncn2c2c1CCCCC2 | 32µM* | -4% | 2% | -12% | 2% | 0%
CCOC(=O)CS(=O)(=O)c1nc(-c2ccc(F)cc2)cc(C(F)(F)F)n1 | 22µM* | 5.6µM* | -61% | 5µM* | ? | -1%
O=c1[nH]c(-c2ccccn2)nc2sc(-c3ccccc3)cc12 | · | 0.32µM* | 4µM* | 1.4µM* | 0% | -1%
O=C(/C=C/c1ccco1)c1cccc([N+](=O)[O-])c1 | -6% | · | · | · | · | 2%
CCOc1ccc(NC(=O)c2ccccn2)cc1 | 0% | 7.1µM* | 10% | 4.5µM* | -2% | 1%
Cc1ccc2nc(-c3cccc(-c4nc5ccc(C)cc5o4)n3)oc2c1 | ? | · | · | · | · | 0%
Cc1cc(NC(=S)Nc2cccnc2)ccc1Br | · | 13µM* | -15% | ? | 0% | 2%
COc1cc(/C=N/NC(N)=O)ccc1OCC(=O)Nc1ccc(C)c(C)c1 | -2% | -3% | -6% | -19% | 1% | 14%
SMILES | ClpP mod | RORgamma inh | Sfp inh | VP16 counter | Epigenetic derep | PINK1 modulator
CCN(CC)c1ccc(C(=C2C=CC(=[N+](CC)CC)C=C2)c2ccccc2)cc1 | -8% | 2.5µM* | ? | 35µM* | · | -1%
O=C(Cc1ccccc1)NNC(=S)Nc1ccc(Cl)cc1 | -3% | ? | 8% | ? | 14% | 3%
COC(=O)C12CC3(CCC4C5C(C(OCc6ccccc6)C41)C52)OCCO3 (stereo not drawn) | · | 16%[10 µM] | 23% | 0%[10 µM] | 0%[10.1 µM] | ·
CCN(c1ccccc1)S(=O)(=O)c1ccc(NC(=S)NC(=O)c2cccs2)cc1 | -2% | 3.2µM* | ? | 7.1µM* | -1% | 0%
CCCC(=O)Nc1nc(CC(=O)OCC)cs1 | · | 20% | 12% | -5% | -1% | 0%
Cc1ccc(S(=O)(=O)N2CCc3cc(C(=O)NCCc4ccccc4)ccc32)cc1 | -1% | · | · | · | 2% | 0%
CCOc1ccc(NC(=O)N2CCN(C(=O)c3nsc4ccccc34)CC2)cc1 | 0% | · | · | · | 13% | 0%
CCCC[C@@H]1CNC(=S)N1CCC12CC3CC(CC(C3)C1)C2 | -1% | 0.56µM* | 7% | 3.2µM* | 1% | 4%
Cc1occc1-c1nc(-c2ccncc2)no1 | -3% | 28% | 6% | 4% | -1% | -6%[38.3 µM]
CCCCCc1ccc(OCCOCCn2c[n+](C)c3ccccc32)c(CCCCC)c1 | 1% | ? | 50µM* | 16µM* | 0% | -2%
CCOc1ccc(-n2c(-c3ccc(OC)cc3)c[n+]3c2CCCCC3)cc1 | · | 11µM* | 18% | 2µM* | 0% | 16µM*
CCCC(=O)NC(=S)Nc1ccc(Cl)cn1 | 3% | 3.5µM* | ? | 6.3µM* | 2% | 0%
O=C(CSc1nnc2c(n1)[nH]c1ccccc12)NCc1ccco1 | -1% | 5% | 40µM* | 4% | 4% | 2%
CCOC(=O)c1cnn2c(C(F)(F)F)cc(-c3ccco3)nc12 | 32µM* | 14% | 3% | -8% | -9% | 0%
CCN(c1cccc(C)c1)S(=O)(=O)c1c(C)[nH]c(=O)[nH]c1=O | -2% | -6% | 14% | -4% | 0% | 0%[38.3 µM]
O=S(=O)(Nc1ccc(Cl)nn1)c1ccccc1 | -1% | -4% | 24% | 5% | -3% | 4%
O=C(O)CCc1ccc(-c2cccs2)n1NC(=O)c1ccc(Cl)cc1 | -8% | -15% | 25µM* | 16% | -2% | ·
S=C(c1cn(CCOc2ccccc2)c2ccccc12)N1CCCC1 | 1% | 7.1µM* | ? | -2%[0.365 µM] | -5% | ?
COC(=O)c1ccc(CSc2nc3ccc(Cl)cc3[nH]2)o1 | -6% | ? | 9% | 6% | -1% | 7%
COc1ccc(NC(=O)CC2SC(=O)NC2=O)cc1 (stereo not drawn) | · | 11µM* | -23% | 13µM* | 0% | 3%
